# Screening data: PubChem BioAssay, several laboratories
# Compounds with a hit are over-represented: about 3% of the library has one in this group of screens.
# CHT inh = inhibitors of human choline transporter CHT. CHT-expressing cells, membrane potential dye, choline response; active compounds read low. 310,000 tested, 0.86% active. Q9GZV3. B-score at 10 µM. AID 488975;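 active means B-score over 3 SD under the library average, and starting fluorescence ratio not unusually high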;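 further: choline stimulus applied at its EC90 after an EC20 pre-addition; B-score computed on integrated fluorescence ratio after choline addition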
# Target sequence (Q9GZV3 whole entry, looked up): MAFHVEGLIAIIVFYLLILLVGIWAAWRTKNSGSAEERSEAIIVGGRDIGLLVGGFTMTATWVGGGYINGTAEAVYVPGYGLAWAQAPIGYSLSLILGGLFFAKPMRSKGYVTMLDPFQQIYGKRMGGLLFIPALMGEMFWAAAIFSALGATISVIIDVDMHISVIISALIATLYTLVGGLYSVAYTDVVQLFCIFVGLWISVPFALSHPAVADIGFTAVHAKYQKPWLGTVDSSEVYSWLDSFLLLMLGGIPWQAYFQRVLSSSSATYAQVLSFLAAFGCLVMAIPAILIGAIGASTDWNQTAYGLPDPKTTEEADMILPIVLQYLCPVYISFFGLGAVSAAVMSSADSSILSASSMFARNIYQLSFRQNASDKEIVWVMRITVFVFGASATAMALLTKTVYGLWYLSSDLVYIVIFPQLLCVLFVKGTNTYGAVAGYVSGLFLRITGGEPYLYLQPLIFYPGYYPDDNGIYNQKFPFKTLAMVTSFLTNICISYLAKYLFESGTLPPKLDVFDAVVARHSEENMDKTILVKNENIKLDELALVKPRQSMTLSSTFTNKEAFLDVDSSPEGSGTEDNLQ
# A1 inh = inhibitors of the anti-apoptotic protein A1, read as caspase activation | MEF A1-2A-BIM cells, Caspase-Glo 3/7 luminescence, 3 h; percent of clofoctol response, vehicle zero | AID 2462 | caspase activation, % (concentration not given with the values) | 330,000 tested, 0.066% active;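 active means over half of replicate activation scores above 10%, or exactly half above 10 with the replicate mean above 10; inconclusive means replicate mean below 10 yet half the replicates above 10; inactive means over half of replicates below 10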
# NALP1 yeast inh = inhibitors of NALP1 inflammasome in yeast. S. cerevisiae NALP1/ASC/caspase-1 growth, X-gal OD620, 72 h. inhibition, % at 10 µM. 280,000 tested, 0.61% active. AID 2071; in the data active means inhibition mostly above about 24%, no sharp cut-off; inactive means mostly below about 32%
# CHT allo act = human CHT allosteric activation; CHT-expressing cells, membrane potential dye, choline EC20; active compounds read high; LV-AA mutant CHT in HEK293 cells; B-score at 10 µM; 310,000 tested, 0.49% active; AID 488977;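 active means initial fluorescence not abnormally high and integrated response B-score, plate-corrected, over 3 SD above library mean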
# Mot1-301 SUMO = inhibitors of SUMOylation pathway: yeast Mot1-301 growth rescue; AID 2716; S. cerevisiae Mot1-301 growth rescue, ATP luminescence, 38.5C; percent above DMSO median, 100 means doubled; 320,000 tested, 1% active; growth rescue, % at 18.8 µM;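 active means every valid replicate shows activation above 250% relative to neutral control wells; inactive means the rest, any valid replicate at or below 250%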;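 further: OY570 slx delta 5 strain wells were the positive control but not used for scaling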
# NALP3 yeast inh = blocks the NALP3 inflammasome reconstituted in yeast; AID 2825; Yeast reconstituted NLRP3/ASC/caspase-1, beta-gal luminescence, 24 h; 330,000 tested, 0.39% active; inhibition, % at 10 µM;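 active means inhibition of 50% or more; inactive means inhibition below 50%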;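 further: plate controls were induced DMSO wells for no effect and uninduced yeast grown without galactose for full effect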
# CHT activ conf = human CHT activation, confirmatory screen; CHT-expressing cells, membrane potential dye fluorescence (FDSS); % of choline EC20–EC90 response window; HEK293 expressing CHT LV-AA mutant; choline added at its EC20; shares compounds with CHT allo act; activation, % at 10 µM; 2,500 tested, 91% active;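 active means primary screen active, with duplicate mean activation above negative control mean plus 3 SD, cut at about 11% in these data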
# HEK293 MP dye = counter-screen for CHT activators: effect in parental HEK293 cells. shares compounds with CHT allo act. membrane potential dye fluorescence (FDSS); measured after EC20 choline addition. ratio readout change at 10 µM, hits read low. 2,500 tested, 62% active;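 active means duplicate-averaged ratio beyond 3 SD from buffer wells, up or down, though filed actives are nearly all decreases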
# Starred values were filed as active, the others as inactive; i = inactive; ? = inconclusive; . = no result shown.
SMILES,CHT inh,A1 inh,NALP1 yeast inh,CHT allo act,Mot1-301 SUMO,NALP3 yeast inh,CHT activ conf,HEK293 MP dye
Cc1cc(OC(C)C(=O)NCCCN2CCOCC2)c2c(C)cc(=O)oc2c1 (configuration not stated),i,-1,7,i,6,5,50*,-41*
CCn1c(/C=C/Nc2ccccc2)[n+](CC)c2cc(Cl)c(Cl)cc21,i,-1,-3,7*,2,8,33*,-37*
CC[n+]1c(C)sc2cc(C)ccc21,i,0,12,i,40,17,68*,-58*
Cc1cc2c(Nc3cccc(O)c3)ncnc2s1,i,-1,7,i,28,7,.,.
COc1ccc(-n2c(O)cnc2Nc2nc(C)cc(C)n2)cc1OC,i,1,-14,7.2*,36,1,28*,-48*
Cc1noc(C)c1CSCC(=O)N(C)CC(=O)Nc1ccccc1C(F)(F)F,.,0,.,.,-8,3,.,.
Clc1cccc(Cl)c1CSc1nnc(CN2CCOCC2)n1-c1ccccc1,i,0,-21,i,3,-3,.,.
CCN(C(=O)c1cccnc1SC)C12CC3CC(CC(C3)C1)C2,i,1,6,i,8,28,.,.
Cc1ccc(S(=O)(=O)N2CCN(C(=O)COC(=O)CSc3cc(C)ccc3C)CC2)c(C)c1,.,-1,.,.,3,12,.,.
OC(CN1CCCCC1)Cn1c2ccccc2c2ccccc21 (configuration not stated),i,1,32,i,187,0,.,.
c1ccc(CCNc2nc(-c3ccccn3)nc3ccccc23)cc1,i,0,7,i,-9,30,.,.
Cn1c(=O)n(C)c2cc([N+](=O)[O-])c(N3CCN(S(C)(=O)=O)CC3)cc21,i,1,16,i,51,-10,.,.
CCOC(=O)c1ccc(NC(=O)CSc2nc3sc(C(=O)O)c(C)c3c(=O)[nH]2)cc1,i,0,1,i,-23,14,.,.
CN1CCN(CCCNC(=O)c2cn(C)c3ccc(S(=O)(=O)N(C)C)cc3c2=O)CC1,i,0,-20,6.9*,-1,19,41*,-23*
Cc1ccc(OCc2nc(C#N)c(N3CCN(Cc4ccccc4)CC3)o2)cc1,i,0,29,11*,-5,8,33*,i
CCOc1ccc(-c2nnc(-c3ccncc3)o2)cc1OCC,i,0,9,i,0,12,61*,-49*
Cc1ccc2nc(N=C(N)N)nc(C)c2c1,i,0,1,i,121,-5,56*,-55*
Cc1cc(OCC(=O)NCCCn2ccnc2)c2c(C)cc(=O)oc2c1,i,0,5,7.1*,12,8,65*,-56*
O=C(/C=C/c1ccc(Br)cc1)N1CCN(Cc2ccccc2)CC1,i,0,.,i,235,27,.,.
O=[N+]([O-])c1ccc(OC(F)F)c(/C=N/n2cnnc2)c1,i,0,8,i,-14,-16,21*,-24*
COc1ccc(OC)c(Nc2cc(C)nc3ccccc23)c1,i,-1,10,i,-30,7,.,.
CCN(CC)c1cc(C)c2cc(NC(=O)CNC(C)=O)ccc2n1,i,1,6,6.5*,-18,5,56*,-31*
Cc1ccc(-c2nc3ncccn3c2Nc2ccccc2C)o1,i,1,-1,i,-14,17,40*,-43*
Cn1c(-c2ccc3ccccc3n2)nc2cnccc21,i,-4,-12,i,6,31,45*,-40*
CC(C(=O)NCc1ccco1)n1ccc2cc(S(=O)(=O)N3CCCCC3)ccc21 (configuration not stated),i,0,-4,i,-24,7,.,.
SMILES,CHT inh,A1 inh,NALP1 yeast inh,CHT allo act,Mot1-301 SUMO,NALP3 yeast inh,CHT activ conf,HEK293 MP dye
O=C(O)c1ccc(Nc2nc3ccc(Cl)cc3[nH]2)cc1,i,-5,29,i,15,14,.,.
CCOC(=O)c1c(C)nc2sc3c(=O)n(-c4ccc(C(C)=O)cc4)nnc3c2c1-c1ccc(OC)cc1,i,0,15,i,.,6,.,.
Cc1noc(C)c1CSc1nc2ccccc2c(=O)n1-c1ccccc1,i,0,11,9.3*,-17,3,35*,i
COc1ccc(C(CNC(=O)c2cccc(S(=O)(=O)N3CCc4ccccc43)c2)N(C)C)cc1 (configuration not stated),.,-1,.,.,-13,-5,.,.
CC(=O)Nc1ccc(S(=O)(=O)NCC(=O)Nc2ccc3c(c2)OCO3)cc1,.,0,.,.,4,12,.,.
NC(=O)CSc1nnc(-c2ccc(O)cc2)n1Cc1ccco1,i,0,19,i,94,8,.,.
COc1cc(-c2nnc(SCC(=O)/C(C#N)=C(\C)N)o2)cc(OC)c1OC,i,0,14,i,-10,13,4,-23*
CC1CCN(c2ccccc2NC(=O)c2ccc(F)cc2)CC1,i,-1,5,9.3*,336,5,23*,i
COc1ccc(N2C(=O)CC(N(CCc3ccc(OC)c(OC)c3)C(=S)Nc3ccccc3)C2=O)cc1 (configuration not stated),i,0,-1,i,-19,14,.,.
CN(C)CCCNS(=O)(=O)c1cc(Cl)c(Cl)cc1Cl,i,1,6,i,4,20,.,.
CC(C)(C)c1cc(C(=O)Nc2cccnc2)cc(C(=O)Nc2cccnc2)c1,i,-1,10,i,-6,20,.,.
CCn1cc(C(=O)OCc2ccc(F)cc2)c(=O)c2ccc(C)nc21,i,0,3,8*,5,26,56*,-87*
C#CC[N+]1(CC#Cc2ccc(C#CC[N+]3(CC#C)CCOCC3)cc2)CCOCC1,i,0,0,i,.,10,38*,-41*
CC(=O)c1ccc(NC(=O)CSc2ccc3nnc(-c4ccccn4)n3n2)cc1,i,1,-8,i,-12,9,49*,-46*
